Assay [1] addresses Progesterone receptor (Homo sapiens) (UniProt P06401). In words: qHTS assay to identify small molecule agonists of the progesterone receptor (PR) signaling pathway (AID 1346784; calls by dose curve; further: nearly all actives have a fitted effect of over 30% in size). The method in brief:
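Reporter assay, GripTite PR-UAS-bla HEK 293T cells: 16 hr exposure to DMSO-dissolved compounds at 37C, 5% CO2, in steroid-depleted (2% charcoal-stripped FBS) medium; beta-lactamase measured by FRET fluorescence.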
For orientation: Quantitative high-throughput screening tests each substance at several concentrations.

The target is the same in assay [2]. Briefly: qHTS assay to identify small molecule antagonists of the progesterone receptor (PR) signaling pathway (AID 1346795; active means well fitted inhibition curve with a large enough effect in the signal ratio in the repeat runs, not every such curve was filed as active; the % refers to the signal ratio; further: potency means the concentration at half of the fitted maximal effect). Put shortly: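 Stimulus R5020 at 1 nM final; cells HEK293T PR-UAS-bla; medium with 2% charcoal-stripped FBS; compound exposure 16 hr at 37C, 5% CO2; detection by FRET beta-lactamase substrate, 2 hr, room temperature.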
Assay [3] can be described thus: qHTS assay to identify small molecule agonists of the TGF-beta/Smad signaling pathway (AID 1346859; active means well fitted activation curve with a large enough effect in the signal ratio in the repeat runs, not every such curve was filed as active; the % refers to the signal ratio; further: series mostly up to about 77 µM). Put shortly:
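Screening used HEK 293T SBE-bla cells at 4,000/well. Test agents: 5 hr, 37 C. Detection: FRET substrate, 2 hr RT, then excitation 405 nm with emissions at 460 and 530 nm.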

Assay [4] in a line: Caspase-3/7 induction in HepG2 cells by small molecules, qHTS assay (AID 1346978). Further: nearly all actives have a fitted effect of over 15% in size. Further: potency means the concentration at half of the fitted maximal effect. The method in brief: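 Caspase-3/7 induction was measured by Caspase-Glo 3/7 luminescence (30 min, room temperature) after a 17 hr compound exposure of wild-type HepG2 cells seeded at 2,000 per well and pre-incubated 5 hr.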
A short description of assay [5]: qHTS assay to identify small molecule agonists of the androgen receptor (AR) signaling pathway in the presence of an antagonist - cell viability counter screen (AID 1259379). Further: nearly all actives have a fitted effect of over 25% in size. Further: potency means the concentration at half of the fitted maximal effect. Put shortly: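 Cells: MDA-kb2 (MMTV-luc, AR and GR elements), 3,000/well, 5 hr settle. Added: nilutamide 3.0uM final, then compounds (15 conc.). Incubation: 16 hr, 37C, no CO2. Read-out: CellTiter-Fluor, 1 hr, fluorescence.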

The nature of assay [6]: qHTS assay to identify small molecule agonists of the estrogen receptor beta (ER-beta) signaling pathway - cell viability counter screen (AID 1259380). Further: nearly all actives have a fitted effect of over 30% in size. Further: potency means the concentration at half of the fitted maximal effect. The method in brief: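 HEK293T ER-beta-UAS-bla; 2% CS-FBS; 6 hr pre-plate, 16 hr cpd at 37C/5% CO2; LiveBLAzer read first, then CellTiter-Glo 30 min RT, luminescence.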
A short description of assay [7]: qHTS assay to identify small molecule agonists of the estrogen receptor alpha (ER-alpha) signaling pathway in the presence of an antagonist - cell viability counter screen (AID 1259386).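 Further: series mostly up to about 92 µM; cells exposed to compounds for 22 h at 37 °C before the viability read; nearly all actives have a fitted effect of over 30% in size.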 The method in brief:
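VM7Luc4E2, stripped-serum pre-culture 5 d; 24hr plating; +ICI-182,780 10.0nM final; cpds 15 conc, 22hr, 37C/5% CO2; CellTiter-Fluor added at 21hr, fluorescence 1hr later.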

Assay [8] can be described thus: qHTS assay to identify small molecule agonists of the progesterone receptor (PR) signaling pathway - cell viability counter screen (AID 1346799; calls by dose curve; further: nearly all actives have a fitted effect of over 45% in size; further: potency means the concentration at half of the fitted maximal effect). Put shortly:
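Multiplexed viability read: CellTiter-Glo luminescence, 30 min RT, following LiveBLAzer FRET measurement on PR-UAS-bla HEK293T cells exposed to compounds 16 hr.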

Assay [9] in a line: qHTS assay to identify small molecule antagonists of the TGF-beta/Smad signaling pathway - cell viability counter screen (AID 1346824). Further: nearly all actives have a fitted effect of over 50% in size. Put shortly:
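Cytotoxicity counter-screen run in the same wells as the beta-lactamase Smad reporter read: CellTiter-Glo luminescence after 30 min at room temperature. HEK 293T SBE-bla cells had 5 hr compound exposure at 37 C with TGF-beta1 (0.25 ng/mL stock).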

Assay [10] is described as follows: qHTS assay to identify small molecule agonists of the TGF-beta/Smad signaling pathway - cell viability counter screen (AID 1346829). Further: top concentration of the series differs between compounds; nearly all actives have a fitted effect of over 45% in size. Put shortly:
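Compound-treated SBE-bla HEK 293T cells (5 hr, 37 C) were assessed for viability with CellTiter-Glo in parallel with the reporter read.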

A short description of assay [11]: qHTS assay to identify small molecule agonists or antagonists of the thyroid stimulating hormone receptor (TSHR) signaling pathway - wild type cell line counter screen (AID 1259384; calls by dose curve). Put shortly:
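Counter screen in untransfected Hek293: compounds (15-point titration, triplicate) plus phosphodiesterase inhibitor Ro20-1724 added after 18 h plating; 30 min RT. Intracellular cAMP via competitive d2/cryptate immunoassay, 1 h incubation.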

In assay [12] the target is Thyrotropin receptor (Homo sapiens) (UniProt P16473). Briefly: qHTS assay to identify small molecule antagonists of the thyroid stimulating hormone receptor (TSHR) signaling pathway (AID 1259385; calls by dose curve; further: nearly all actives have a fitted effect of over 20% in size). Put shortly: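 Antagonist mode: compound-treated TSHR-expressing HEK293 cells were stimulated with 1.5 ng/mL TSH (final) in presence of Ro20-1724 for 30 min at RT. HTRF cAMP detection after 1 h; each compound tested at 15 concentrations, triplicate.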
Chain of Thyrotropin receptor (Homo sapiens) (P16473 whole entry, looked up): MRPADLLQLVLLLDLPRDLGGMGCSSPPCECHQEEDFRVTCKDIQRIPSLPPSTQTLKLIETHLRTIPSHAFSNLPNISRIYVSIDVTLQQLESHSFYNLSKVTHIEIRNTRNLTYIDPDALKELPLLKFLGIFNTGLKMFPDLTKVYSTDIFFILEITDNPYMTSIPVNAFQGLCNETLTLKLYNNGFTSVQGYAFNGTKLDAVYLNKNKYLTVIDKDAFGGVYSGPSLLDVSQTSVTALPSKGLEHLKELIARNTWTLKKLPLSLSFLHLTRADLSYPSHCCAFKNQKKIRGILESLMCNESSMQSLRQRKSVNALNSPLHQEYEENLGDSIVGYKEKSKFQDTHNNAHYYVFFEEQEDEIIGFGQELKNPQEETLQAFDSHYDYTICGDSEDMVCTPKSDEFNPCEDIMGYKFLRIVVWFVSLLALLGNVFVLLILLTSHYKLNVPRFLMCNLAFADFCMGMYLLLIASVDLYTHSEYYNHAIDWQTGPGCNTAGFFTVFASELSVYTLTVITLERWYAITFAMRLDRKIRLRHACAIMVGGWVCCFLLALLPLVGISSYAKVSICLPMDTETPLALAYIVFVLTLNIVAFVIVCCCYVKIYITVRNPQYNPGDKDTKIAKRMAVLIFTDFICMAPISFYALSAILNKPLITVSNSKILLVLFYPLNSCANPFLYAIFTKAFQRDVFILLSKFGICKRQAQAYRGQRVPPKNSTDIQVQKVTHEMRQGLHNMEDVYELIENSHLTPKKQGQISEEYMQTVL

Assay [13] in a line: qHTS assay to identify small molecule antagonists of the progesterone receptor (PR) signaling pathway - cell viability counter screen (AID 1346798). Further: series mostly up to about 92 µM; nearly all actives have a fitted effect of over 50% in size. Put shortly: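 In the same plates used for the beta-lactamase readout, cell viability of compound- and R5020-treated PR-UAS-bla HEK293T cells (16 hr, 37C) was assessed by CellTiter-Glo luminescence.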
Assay [14] concerns the target Thyrotropin-releasing hormone receptor (Homo sapiens) (UniProt P34981). In words: qHTS assay to identify small molecule antagonists of the thyrotropin-releasing hormone receptor (TRHR) signaling pathway (AID 1346877; active means well fitted inhibition curve with a large enough effect in the repeat runs, not every such curve was filed as active; further: potency means the concentration at half of the fitted maximal effect). Put shortly: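 Intracellular calcium fluorescence, read kinetically every second over 3 min, reports TRH-evoked signalling in HEK293 cells carrying TRHR. Test compounds were added 5 min ahead of a 1 nM TRH challenge.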

Assay [15] shares this target. In words: qHTS assay to identify small molecule agonists of the thyrotropin-releasing hormone receptor (TRHR) signaling pathway (AID 1346891; calls by dose curve; further: potency means the concentration at half of the fitted maximal effect; on activation: series mostly up to about 58 µM). The method in brief: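 Readout was intracellular calcium fluorescence in TRHR-Hek293 cells. Cells were incubated 18 h, dye-loaded 2 h at 37 °C, and treated with compound in agonist mode.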
A short description of assay [16]: Human pregnane X receptor (PXR) small molecule agonists, qHTS cell viability counter screen (AID 1346977). Further: nearly all actives have a fitted effect of over 50% in size. Further: potency means the concentration at half of the fitted maximal effect. The method in brief: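 In each well, the PXR reporter HepG2 line was checked for viability: CellTiter-Fluor reagent added 23hr post-dosing, fluorescence read after 1hr incubation at 37C.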
Assay [17] can be described thus: Caspase-3/7 induction in CHO-K1 cells by small molecules, qHTS cell viability counter screen (AID 1346979). Further: nearly all actives have a fitted effect of over 35% in size. Further: potency means the concentration at half of the fitted maximal effect. Put shortly:
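Following a 5hr settling period, CHO-K1 cells at 1,500 per well received DMSO-dissolved compounds. Cell viability was quantified 16hr later by CellTiter-Fluor fluorescence, measured after 1hr with reagent at 37C.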

Assay [18] has as its target Estrogen receptor (Homo sapiens) (UniProt P03372). Briefly: qHTS assay to identify small molecule agonists of the estrogen receptor alpha (ER-alpha) signaling pathway in the presence of an antagonist (AID 1259383; calls by dose curve; further: top concentration of the series differs between compounds; nearly all actives have a fitted effect of over 15% in size). The method in brief: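 VM7Luc4E2, endog. ER-alpha + 4×ERE-luc; charcoal-stripped FBS, phenol red-free, 5 d; 24hr plating; +10.0nM ICI-182,780 (final); cpds 15 conc, 22hr, 37C/5% CO2; ONE-Glo luminescence.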

The structures appear in SMILES notation. Several values for one entry are separate records, joined by “and”; a condition that tells them apart may be missing. Equal values may be shown once. Results filed as inconclusive are left out. A structure can be active in one record and inactive in another. Activity calls are given as the source filed them. Unless noted, the call rests on the fitted dose curve; in most records, active means well fitted curve in the direction sought with a large enough effect in the repeat runs; inconclusive means weak or mixed curves; inactive means no such curve, though single readings can be large; an effect the other way counts as inactive or inconclusive.
On the % scale 0 is the no-effect control and ±100 the full control effect.

Chain of Estrogen receptor (Homo sapiens) (P03372 whole entry, looked up): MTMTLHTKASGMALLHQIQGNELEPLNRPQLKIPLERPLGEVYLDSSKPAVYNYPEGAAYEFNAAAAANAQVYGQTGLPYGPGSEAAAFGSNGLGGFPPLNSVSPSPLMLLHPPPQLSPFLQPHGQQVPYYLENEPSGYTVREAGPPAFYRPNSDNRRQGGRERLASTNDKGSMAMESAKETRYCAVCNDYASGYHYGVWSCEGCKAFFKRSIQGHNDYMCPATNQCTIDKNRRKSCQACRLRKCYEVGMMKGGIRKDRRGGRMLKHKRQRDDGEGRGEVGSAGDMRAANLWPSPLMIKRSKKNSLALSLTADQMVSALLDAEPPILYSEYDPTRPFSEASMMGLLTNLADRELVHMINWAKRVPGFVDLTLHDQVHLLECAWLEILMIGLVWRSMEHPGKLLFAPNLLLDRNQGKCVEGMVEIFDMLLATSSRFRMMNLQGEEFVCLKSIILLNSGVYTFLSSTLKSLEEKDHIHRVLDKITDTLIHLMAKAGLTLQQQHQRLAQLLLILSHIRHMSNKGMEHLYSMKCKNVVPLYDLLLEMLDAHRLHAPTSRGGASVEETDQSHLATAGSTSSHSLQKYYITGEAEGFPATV
Chain of Progesterone receptor (Homo sapiens) (P06401 whole entry, looked up): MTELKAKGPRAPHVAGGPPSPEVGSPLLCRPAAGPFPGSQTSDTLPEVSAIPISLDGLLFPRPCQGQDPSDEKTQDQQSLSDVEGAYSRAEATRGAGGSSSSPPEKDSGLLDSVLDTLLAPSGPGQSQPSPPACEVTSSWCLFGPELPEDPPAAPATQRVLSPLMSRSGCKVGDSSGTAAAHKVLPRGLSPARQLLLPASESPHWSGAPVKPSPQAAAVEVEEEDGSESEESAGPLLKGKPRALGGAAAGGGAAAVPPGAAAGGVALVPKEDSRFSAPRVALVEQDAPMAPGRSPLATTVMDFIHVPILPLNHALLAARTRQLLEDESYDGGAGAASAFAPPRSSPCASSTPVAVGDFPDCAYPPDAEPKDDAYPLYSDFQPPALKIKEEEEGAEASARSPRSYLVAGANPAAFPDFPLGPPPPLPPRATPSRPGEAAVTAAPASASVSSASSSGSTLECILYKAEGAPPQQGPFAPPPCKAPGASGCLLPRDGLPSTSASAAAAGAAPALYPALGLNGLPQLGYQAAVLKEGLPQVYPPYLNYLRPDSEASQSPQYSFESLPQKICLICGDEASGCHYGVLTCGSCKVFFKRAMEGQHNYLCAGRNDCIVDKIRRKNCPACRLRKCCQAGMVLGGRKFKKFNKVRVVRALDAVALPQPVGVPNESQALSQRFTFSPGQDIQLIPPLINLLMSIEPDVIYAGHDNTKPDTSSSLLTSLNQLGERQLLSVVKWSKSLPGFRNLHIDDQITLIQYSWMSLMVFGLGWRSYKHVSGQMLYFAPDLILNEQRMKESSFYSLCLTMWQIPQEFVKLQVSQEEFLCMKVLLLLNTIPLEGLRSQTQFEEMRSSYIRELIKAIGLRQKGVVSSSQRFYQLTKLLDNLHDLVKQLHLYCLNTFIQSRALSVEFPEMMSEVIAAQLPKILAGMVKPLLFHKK
Chain of Thyrotropin-releasing hormone receptor (Homo sapiens) (P34981 whole entry, looked up): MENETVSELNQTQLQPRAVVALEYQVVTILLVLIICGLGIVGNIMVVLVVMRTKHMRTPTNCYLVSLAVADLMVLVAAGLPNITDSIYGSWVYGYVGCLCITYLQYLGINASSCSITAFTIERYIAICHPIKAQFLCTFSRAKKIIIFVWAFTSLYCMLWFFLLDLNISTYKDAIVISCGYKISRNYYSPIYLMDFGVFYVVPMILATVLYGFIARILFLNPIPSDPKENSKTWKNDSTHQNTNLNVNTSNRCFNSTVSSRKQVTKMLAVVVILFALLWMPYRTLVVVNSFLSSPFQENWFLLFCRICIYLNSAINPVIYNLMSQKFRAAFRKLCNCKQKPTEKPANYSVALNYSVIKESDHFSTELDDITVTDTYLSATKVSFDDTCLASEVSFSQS

Regarding `CCCCCCCCCCCCn1cc[n+](C)c1`, the Potency entry in assay [1] and in [3] was “inactive” each time. Besides, the Potency is 27.5 µM (active) [middle of 4 runs] in [2]; 43.6 µM (active) and inactive in assay [4].

Consider `Oc1cccc2cccnc12`, for which the Potency in assay [5] was 6.14 µM (active) and 9.69 µM (active) and inactive; in [6], 1.38 µM (active) and 1.22 µM (active) and inactive; in assay [2] it was 4.6 µM (active) and inactive; in assay [8] it was 770 nM (active) and inactive; in [4], 54.8 µM (active) and inactive and 10.6 µM (active). The Potency entry in assay [7], in assay [1], in [9], in assay [10] and in assay [3] was “inactive” each time.

In the case of `O=C(O)CCl`, the Potency result in assay [5], in [6], in assay [11], in assay [12], in assay [7] and in [1] was “inactive” each time. Moreover, the Potency entry in [2], in [13], in assay [8], in assay [9], in assay [10] and in [3] was “inactive” in each case. In addition, the Potency entry in assay [14], in assay [15], in assay [16], in assay [4] and in assay [17] was “inactive” in each case.

With `COP(=O)(OC)OC=C(Cl)Cl`, the Potency entry in assay [5], in [6], in [18], in assay [7], in [1] and in assay [2] was “inactive” each time. Besides, the Potency result in [13], in [8], in [9], in assay [10], in assay [3] and in assay [14] was “inactive” in each case. In addition, the Potency result in [15], in assay [16], in assay [4] and in assay [17] was “inactive” each time.

Consider `Nc1ccccc1`, for which the Potency entry in assay [5], in assay [6], in [11], in [12], in assay [1] and in assay [2] was “inactive” each time. The Potency result in [13], in assay [8], in [9], in [10], in assay [3] and in [14] was “inactive” each time. The Potency result in [15], in [16], in assay [4] and in [17] was “inactive” in each case.

With `CCn1cc[n+](C)c1C`, the Potency result in assay [5], in assay [6], in assay [1], in [2], in [13] and in [8] was “inactive” in each case. Also, the Potency entry in assay [9], in assay [10], in [3], in assay [16], in assay [4] and in assay [17] was “inactive” in each case.

`CCCC[n+]1ccc(C)cc1`: the Potency entry in assay [5], in assay [10] and in [3] was “inactive” throughout. The Potency result in assay [6] is “inactive and 60.8 µM (active)”; in [8], “inactive and 60.8 µM (active)”; in assay [14] it was “inactive and 24 µM (active)”; in [15] it was “inactive and 15.5 µM (active)”; in assay [16], “inactive and 6.12 µM (active)”; in assay [4], “inactive and 54.2 µM (active)”. The Potency result in [17] is “inactive and 54.2 µM (active)”.

Turning to `CN(C)[C@@H]1C(=O)C(C(N)=O)=C(O)[C@@]2(O)C(=O)C3=C(O)c4c(O)cccc4[C@@](C)(O)[C@H]3[C@H](O)[C@@H]12`, the Potency result in assay [5], in [6], in assay [11], in assay [12], in assay [7] and in [13] was “inactive” throughout. In addition, the Potency entry in assay [8], in assay [9], in [10], in assay [3], in [16] and in assay [4] was “inactive” each time. Besides, the Potency entry in [17] was “inactive”.

Consider `COP(=O)(OC)C(O)C(Cl)(Cl)Cl` (configuration not stated), for which the Potency entry in assay [5], in assay [6], in assay [11], in assay [12], in assay [7] and in assay [1] was “inactive” each time. Also, the Potency result in assay [13], in assay [8], in [9], in assay [10], in [3] and in [14] was “inactive” in each case. The Potency entry in assay [15], in [16], in assay [4] and in [17] was “inactive” each time.

Turning to `CCCC[N+]1(C)CCCC1`, the Potency result in assay [5], in [6], in assay [7], in [1], in [2] and in assay [13] was “inactive” each time. In addition, the Potency entry in [8], in assay [9], in assay [10], in [3], in assay [16] and in assay [4] was “inactive” each time. In [17], the Potency entry is “inactive”.

The values above are taken from PubChem BioAssay (Tox21).
